Screening results as filed in PubChem.
An excerpt weighted towards active compounds, which were near 3.1% of everything screened.
mTORC1 inh: mTORC1 pathway inhibition measured by phospho-rpS6; 44,000 compounds, 0.78% hits; Potency, µM (highest dose often 38.3 µM), without a hit: top-dose activity change, negative = inhibition, hits mostly inhibitors; AID 493208; Tsc2-/- p53-/- MEF, phospho-rpS6 immunofluorescence/PI, 24 h;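 note: plate controls were DMSO for no effect and rapamycin for full effect; nearly all actives have a fitted effect of over 50% in size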
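Read-out: phospho-S6 Alexa-488 intensity over PI intensity per well, scored as % active cells using thresholds from rapamycin (7.5 nM) and DMSO controls. Tsc2-/-, p53-/- MEFs exposed to compound for 24 h; PI cell count recorded as viability.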
OvCa metastasis: inhibitors of ovarian cancer cell adhesion and invasion in omental model | SKOV3ip1-GFP adhesion/invasion on 3D omental model, fluorescence | Potency, µM (highest dose often 45.8 µM), for the others: at the highest dose activity change, negative = inhibition, hits mostly inhibitors | 46,000 compounds, 0.1% hits | AID 1963576;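 note: plate controls were DMSO wells for no effect and tomatine positive control wells for full effect; nearly all actives have a fitted effect of over 65% in size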
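Adhesion/invasion was scored as fixed GFP-labeled SKOV3ip1 cell counts (488/509 nm), normalized to DMSO and tomatine controls. Cancer cells in serum-free medium, with four compound doses (0.36-46 umol/L), sat 2 hr at RT then 16 hr at 37 C on a 48 hr fibroblast/mesothelial/ECM culture.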
p53null 39C tox: p53 null cell cytotoxicity, nonpermissive temperature; H1299 p53-null (neo) cells, 39C, ATPlite viability, 24 h; 55,000 compounds, 0.97% hits; Potency, µM (series often up to 46.1 µM), without a hit: at the top dose activity, negative = cell killing, most hits filed as cytotoxic;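 note: 0% = DMSO only and -100% = full killing by 100 µM tamoxifen; nearly all actives have a fitted effect of over 50% in size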
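Cells seeded at 600/well, 37C overnight. Compound added (up to 46 uM), plates shifted to 39C for 24 hr. ATPlite added, luminescence read after 20 min at room temperature.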
PMP22 txn: modulators of PMP22 gene transcription in S16 Schwann cells; S16 Pmp22-F2sN Schwann cells, FLuc/NLuc coincidence luminescence, 24 h; Potency, µM (doses to about 57.5 µM), inactives show top-dose activity change, negative = inhibition, actives largely listed as inhibitors; 43,000 compounds, 2% hits; active = clear falling dose curves in both reporters; inconclusive = both reporters move, but less clearly or upward; inactive = either reporter flat; the % is the NLuc reporter signal
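Luminescent read-out of sequential FLuc and NLuc signals from a reporter embedded in the Pmp22 3' UTR of S16 Schwann cells, taken after 24 h compound exposure at 37C; compounds reducing both signals score as inhibitors of expression.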
S16 F2sN tox: S16 Schwann cell cytotoxicity; 43,000 compounds, 0.48% hits; S16 Pmp22-F2sN Schwann cells viability, CellTiter-Glo, 24 h; Potency, µM (doses to about 57.5 µM), for inactives: at the highest dose activity change, negative = cytotoxicity, actives largely listed as cytotoxic; note: nearly all actives have a fitted effect of over 65% in size
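S16 Pmp22-F2sN Schwann cells (500-1,000/well) in phenol-red-free DMEM with 10% FBS received 23 nL compound by pin tool for 24 h at 37 °C. Viability was then read as CellTiter-Glo luminescence after 15 min at room temperature.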
p53null 32C kill: selectivity test: cytotoxicity in p53 null cells, permissive temperature | H1299-neo p53 null cells, ATP luminescence, 24 h, 32C | Potency, µM (series often up to 46.1 µM), inactives show at the top dose activity change, negative = cytotoxicity, most hits filed as cytotoxic | 55,000 compounds, 0.62% hits;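 note: 0% = DMSO only and -100% = full killing by 100 µM tamoxifen; nearly all actives have a fitted effect of over 55% in size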
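Overnight 37C seeding (600 cells/well) of H1299-neo preceded a 24 hr, 32C exposure to compounds up to 46 uM. ATP levels, read by luminescence after 20 min at RT, indicated surviving cells.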
Active calls of the source: *; i = inactive; ? = inconclusive; . = no result given; [ ] = another dose, or the depositor's remark. Unless noted, calls come from the whole dose curve; as a rule, active = well fitted curve in the direction sought with a large enough effect; inconclusive = small, poorly fitted or top-dose-only effect, or another doubt; inactive = no such curve, though single readings can be large; an effect the other way counts as inactive or inconclusive. Unless noted, % is set by controls: 0 for no effect and ±100 for the full control effect; potency is the fitted concentration of half-maximal effect.

SMILES | mTORC1 inh | OvCa metastasis | p53null 39C tox | PMP22 txn | S16 F2sN tox | p53null 32C kill
Cn1cc(C2=C(c3c4n(c5ccccc35)CCC(CN)C4)C(=O)NC2=O)c2ccccc21 (stereo unspecified) | . | -22% | . | . | . | .
CC[C@H](C=C[C@@H](C)[C@H]1CC[C@H]2[C@@H]3CC=C4C[C@@H](O)CC[C@]4(C)[C@@H]3CC[C@]12C)C(C)C | . | 1%[23.2 µM] | . | . | . | .
Cc1nn(-c2ccccc2Cl)c(Cl)c1/C=N/Nc1cccc(C(=O)O)c1 | . | . | 14µM* | . | . | 10µM*
Cc1ccc(-c2cn3c(n2)sc2cc(C(=O)NCCCN4CCCCC4)ccc23)cc1 | 7% | 8.9µM* | -12% | 8.9µM* | 4µM* | -3%
C[C@@H](N)c1ccc(C(=O)Nc2ccnc3[nH]ccc23)cc1 | . | -11% | . | . | . | .
CCOC(=O)c1cc2c(=O)n3ccccc3nc2n(Cc2ccco2)c1=NC(=O)c1c(F)cccc1Cl | -21% | -16% | -7% | 15µM* | ? | -2%
Cc1c(Cl)ccc2sc(N3CCN(C(=O)CCS(=O)(=O)c4ccc(F)cc4)CC3)nc12 | -19% | -5% | 30% | 12µM* | ? | 3%
CC(C)c1ccc(Nc2c(-c3ccccn3)nc3ccccn23)cc1 | -19% | ? | ? | 14µM* | 8.9µM* | 59%
C=Cc1ccc(Cn2c(C(=O)O)c(CNCc3ccc(F)cc3)c3ccc(C)cc32)cc1 | -14% | ? | ? | ? | 28µM* | 47%
COc1cccc(/C=C/C(=O)Nc2ccc3nc(N4CCN(C)CC4)cc(C)c3c2)c1OC | ? | ? | 20µM* | ? | 32µM* | ?
O=C(NCCc1nc2ccccc2n1Cc1ccc(Cl)cc1Cl)c1ccco1 | 21µM* | -2% | ? | ? | 5% | 0%
Cc1ccc(C)c(Nc2nc3nonc3nc2Nc2cccc(C)c2C)c1 | -9% | -33% | ? | ? | ? | 26%
Cc1ccc(NC(=O)c2cc3c(s2)CCCC3)cc1S(=O)(=O)Nc1ccccc1Cl | . | . | 9% | . | . | 35%
Cc1ccc(-n2ncc3c(Nc4ccc(Oc5ccccc5)cc4)ncnc32)c(C)c1 | 1% | -10% | 74% | ? | 0% | 25%
COc1ccc(C[C@@H](C)[C@@H](C)Cc2ccc(OC)c(OC)c2)cc1OC | . | 16% | . | . | . | .
COc1ccc(-n2cc(-c3ccc4c(c3)OCO4)n(CC(=O)Nc3cccc(C)c3C)c2=O)c(OC)c1 | -15% | 1% | ? | -6% | ? | -3%
O=C(Nc1ccc2oc(-c3ccc4ccccc4c3)nc2c1)c1cc(Cl)ccc1Cl | 5% | i | 1% | 0% | 0% | 2%
COc1ccc(Nc2c3c(nc4ccc(NC(=O)c5ccc(F)cc5)cc24)CCCC3)cc1OC | 0% | ? | -22% | ? | ? | ?
CCN1CCN(c2cc(C)c3cc(NC(=O)c4cccc(Cl)c4)ccc3n2)CC1 | 12µM* | -28% | 22µM* | ? | ? | -5%
CCN(CCCNC(=O)c1cc2c(=O)[nH]c3ccc(C)cc3c2s1)Cc1ccccc1 | 18µM* | ? | ? | ? | ? | ?
CC(=O)O[C@H]1C[C@@H]2CC[C@H]3[C@H]4C[C@H]([N+]5(C)CCCCC5)[C@@H](OC(C)=O)[C@@]4(C)CC[C@@H]3[C@@]2(C)C[C@H]1[N+]1(C)CCCCC1 | . | 15% | . | . | . | .
COc1cc(C(=O)NCC(c2cccnc2)N2CCN(c3ccc(F)cc3)CC2)cc(OC)c1OC (stereo unspecified) | 3% | 1% | 16µM* | 7% | 10% | -22%
Cc1ccc(S(=O)(=O)Nc2cc3c(cc2N2CCOCC2)n(C)c(=O)n3C)cc1 | -17% | i | -14% | . | . | -2%
CCOc1ccc2nc(N3CCN(C(=O)c4ccc(S(=O)(=O)CC)cc4)CC3)sc2c1 | -5% | -6% | 19% | -26% | -28% | -13%
